Our source for the Potency, outcome and activity change, negative = inhibition values is PubChem BioAssay (NCATS).

The nature of test [1]: Primary qHTS for Vero E6 cytotoxicity: counterscreen for inhibitors of SARS-S pseudo-typed particle cell entry (AID 1479150; calls by dose curve). In general terms: Quantitative high-throughput screening tests each substance at several concentrations.
Test [2] in a line: Cytotoxicity counterscreen for inhibitors of SARS-CoV-2 cell entry (AID 1645845; calls by dose curve; also: nearly all actives have a fitted effect of over 50% in size). The following applies: outcome: dose series up to 57.1 µM unless noted. The method, boiled down: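 HEK293-ACE2 cells (Expi293F stably expressing human ACE2) seeded overnight, then compound for 1 h plus 48 h at 37C. Viability as ATP content by luminescence; normalized to wells with cells and media-only wells.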

The nature of test [3]: Primary qHTS to identify inhibitors of SARS-CoV-2 cell entry (AID 1645846; calls by dose curve; also: nearly all actives have a fitted effect of over 45% in size). Particulars: activity change, negative = inhibition: at 57.1 µM (top of the series) unless noted. The method, boiled down: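 Entry measured by luciferase signal 48 h after adding SARS-CoV-2-S pseudotyped MLV particles to HEK293-ACE2 cells preincubated 1 h with compounds. Normalisation: bald particles and spike particles.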

Test [4] can be described thus: Primary qHTS for inhibitors of La Crosse Virus (LACV) - induced cell death in SH-SY5Y cells (AID 1508616). Also: potency is read from the fitted curve at half-maximal effect.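 As to activity change: top concentration of the series differs between compounds; higher means more rescue of cells from virus-induced death.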 The method, boiled down: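 Readout was luminescence from ATPLite 1step added after a 6-day LACV infection (0.01 MOI) of SH-SY5Y cells that had received pin-transferred compound 24 hr after seeding.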
Test [5] has as its target Calcium and integrin-binding protein 1 (Homo sapiens) (UniProt Q99828). Nature of the test: Validation qHTS for Identification of Calcium Integrin Binding protein 1 (CIB1) Competitor (AID 1508618). A digest of the protocol: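 CIB1-GST (1 uM final) incubated 15 min at room temperature with compounds (up to 114 uM), then FITC-labelled alphaIIb peptide (100 nM) added. FP read (Ex 480/Em 540) after 15 min, pH 7.4 buffer containing 5 mM CaCl2.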

Test [6] can be described thus: Primary qHTS for small molecule stabilizers of the endoplasmic reticulum resident proteome: Secreted ER Calcium Modulated Protein (SERCaMP) assay (AID 1508630). The method, boiled down: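 GLuc-SERCaMP-expressing SH-SY5Y cells, pretreated 16 h with compound, are challenged with thapsigargin to empty ER calcium stores; after 4 h, coelenterazine is added directly to the medium and luminescence is imaged.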

In another test the target is Papain (Carica papaya) (UniProt P00784). Nature of the test: Primary qHTS assay for inhibitors of the protease papain (AID 1645873).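 Also: papain turnover of Z-FR-AMC read as the AMC fluorescence gain over 10 min.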 Also: potency is read from the fitted curve at half-maximal effect.
Sequence of Papain (Carica papaya) (P00784 whole entry, looked up): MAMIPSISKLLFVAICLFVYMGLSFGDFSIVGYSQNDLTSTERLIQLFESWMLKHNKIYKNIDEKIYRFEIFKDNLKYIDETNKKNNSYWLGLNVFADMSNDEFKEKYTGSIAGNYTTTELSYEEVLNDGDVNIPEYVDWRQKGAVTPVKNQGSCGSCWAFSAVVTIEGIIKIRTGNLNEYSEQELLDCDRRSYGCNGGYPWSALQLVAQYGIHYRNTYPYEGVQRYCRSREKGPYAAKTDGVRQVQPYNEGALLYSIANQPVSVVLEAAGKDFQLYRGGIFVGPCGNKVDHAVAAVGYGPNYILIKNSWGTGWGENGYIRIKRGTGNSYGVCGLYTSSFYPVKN

Records with an inconclusive call do not appear. Where a call stands in place of a potency, no number is given. Calls of active or inactive are those of the source. Unless noted, calls follow the shape of the dose curve; as a rule, active = well fitted curve in the direction sought with a large enough effect; inconclusive = small, poorly fitted or top-dose-only effect, or another doubt; inactive = no such curve, though single readings can be large; an effect the other way counts as inactive or inconclusive.

Sequence of Calcium and integrin-binding protein 1 (Homo sapiens) (Q99828 whole entry, looked up): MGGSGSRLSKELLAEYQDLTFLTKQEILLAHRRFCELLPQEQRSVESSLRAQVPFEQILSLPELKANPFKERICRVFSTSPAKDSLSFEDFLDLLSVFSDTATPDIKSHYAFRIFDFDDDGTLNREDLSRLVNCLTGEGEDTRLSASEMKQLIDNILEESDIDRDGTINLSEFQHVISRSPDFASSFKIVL

As for `CCC1C(C)=NN=C(c2ccc(OC)c(OC)c2)c2cc(OC)c(OC)cc21` (stereo not drawn), the Potency entry in test [1] and in test [3] was “inactive” each time. Also, the result in test [2] was inactive.

As to `CC(=O)OCC1=C(C(=O)O)N2C(=O)[C@@H](NC(=O)CCC[C@@H](N)C(=O)O)[C@H]2SC1`, the Potency entry in test [4] and in test [5] was “inactive” in each case. In test [6], the result was inactive.

In the case of `O=S(=O)(O)c1cc(O)ccc1O`, the Potency entry in test [1] was “inactive”. For the same compound, in test [2], the compound was classed as inactive. The activity change, negative = inhibition in test [3] was -12.6%.

`Cc1sc2ccccc2c1CC1=NCCN1`: the Potency result in test [4] and in test [5] was “inactive” throughout. Moreover, the outcome in test [6] was inactive. Further, in the test with Papain (Carica papaya), the Potency was 28.2 µM (active).

On to `N=C(N)c1ccc(CS(=O)(=O)F)cc1`, for which the Potency result (in test [4]; in test [5]; with Papain (Carica papaya)) was “inactive” in each case. In addition, in test [6], the outcome was inactive.

As to `NC(=O)c1ccc(OCC(O)CN2CC=C(c3ccc(F)cc3)CC2)cc1` (stereo not drawn), the Potency result (in test [4]; in test [5]; with Papain (Carica papaya)) was “inactive” each time. The outcome in test [6] was inactive.

For `CP(=O)(O)C1=CCNCC1`, the Potency entry (in test [4]; in test [5]; with Papain (Carica papaya)) was “inactive” in each case. Also, in test [6], the outcome was inactive.

For the compound `Cc1c2ccncc2c(C)c2c1[nH]c1ccccc12`, the Potency in test [4] is 1.58 µM (active). The Potency entry (in test [5]; with Papain (Carica papaya)) was “inactive” throughout. For the same compound, in test [6], the outcome was inactive.

Consider `CCS(=O)(=O)Nc1cccc(C(=C2CCCCC2)c2cnc[nH]2)c1`, for which the Potency entry (in test [4]; in test [5]; with Papain (Carica papaya)) was “inactive” in each case. Further, in test [6], the result was inactive.

Regarding `O=C1C=CC(=O)C=C1`, the Potency entry (in test [4]; in test [5]; with Papain (Carica papaya)) was “inactive” in each case. In addition, the result in test [6] was inactive.

Turning to `CC(C)(O)[C@@H]1C2OC(=O)[C@@H]1[C@]1(O)C[C@H]3O[C@]34C(=O)O[C@H]2[C@]14C` (tested in a mixture with another compound), the Potency entry (in test [4]; in test [5]; with Papain (Carica papaya)) was “inactive” throughout. Moreover, in test [6], the outcome was inactive.

With `CCCN(CCC)C1CCc2cccc(O)c2C1` (stereo not drawn), the Potency result (in test [4]; in test [5]; with Papain (Carica papaya)) was “inactive” in each case. Also, the result in test [6] was inactive.

For the compound `N[C@@]1(C(=O)O)CC[C@@H](C(=O)O)C1`, the Potency result (in test [4]; in test [5]; in the test with Papain (Carica papaya)) was “inactive” throughout. The result in test [6] was inactive.

Consider `O=S1(=O)N(CCN2CC=C(c3c[nH]c4cc(F)ccc34)CC2)c2cccc3c2N1CCC3`, for which the Potency result (in test [4]; in test [5]; in the test with Papain (Carica papaya)) was “inactive” in each case. Moreover, the outcome in test [6] was inactive.

Turning to `CN1CC[C@@]2(C)c3cc(O)ccc3N(C)C12` (stereo partly drawn), the Potency result (in test [4]; in test [5]; with Papain (Carica papaya)) was “inactive” in each case. Further, the result in test [6] was inactive.

With `C=CCN1CCC23c4c5ccc(O)c4O[C@H]2C(=O)CC[C@@]3(O)C1C5` (stereo partly drawn), the Potency result (in test [4]; in test [5]; with Papain (Carica papaya)) was “inactive” in each case. The result in test [6] was inactive.

Consider `CC12NC(Cc3ccccc31)c1ccccc12` (stereo not drawn), for which the Potency result (in test [4]; in test [5]; in the test with Papain (Carica papaya)) was “inactive” throughout. The result in test [6] was inactive.

`C[N+](C)(C)CC#CCOC(=O)Nc1cccc(Cl)c1`: the Potency result (in test [4]; in test [5]; in the test with Papain (Carica papaya)) was “inactive” each time. Also, the result in test [6] was inactive.

In the case of `NC(=O)c1cc(N2CC2)c([N+](=O)[O-])cc1[N+](=O)[O-]`, the Potency entry (in test [4]; in test [5]; in the test with Papain (Carica papaya)) was “inactive” throughout. Moreover, the result in test [6] was inactive.

`CCCN1CC[C@@H]2c3cc(O)ccc3CC[C@@H]21`: the Potency result (in test [4]; in test [5]; with Papain (Carica papaya)) was “inactive” throughout. In addition, in test [6], the outcome was inactive.

In the case of `C[C@H](Cc1ccc2c(c1)OC(C(=O)O)(C(=O)O)O2)NC[C@H](O)c1cccc(Cl)c1`, the Potency entry (in test [4]; in test [5]; with Papain (Carica papaya)) was “inactive” each time. The result in test [6] was inactive.

In the case of `CCOC(=O)c1ncn2c1[C@@H]1CCCN1C(=O)c1cc(OC)ccc1-2`, the Potency entry (in test [4]; in test [5]; with Papain (Carica papaya)) was “inactive” each time. Also, the outcome in test [6] was inactive.

In the case of `NCCCP(=O)(O)O`, the Potency entry (in test [4]; in test [5]; with Papain (Carica papaya)) was “inactive” each time. For the same compound, the result in test [6] was inactive.

For the compound `CC(N)c1cccc(Cl)c1Cl` (stereo not drawn), the Potency result (in test [4]; in test [5]; with Papain (Carica papaya)) was “inactive” throughout. In test [6], the outcome was inactive.

For `NC(CCCCCP(=O)(O)O)C(=O)O` (stereo not drawn), the Potency entry (in test [4]; in test [5]; in the test with Papain (Carica papaya)) was “inactive” in each case. Further, the result in test [6] was inactive.

For the compound `CC(Cc1ccc(OCC(=O)O)cc1)NCC(O)c1cccc(Cl)c1` (stereo not drawn), the Potency entry (in test [4]; in test [5]; with Papain (Carica papaya)) was “inactive” in each case. Also, the result in test [6] was inactive.

For `C[N+](C)(C)CCOC(=O)CBr`, the Potency entry (in test [4]; in test [5]; in the test with Papain (Carica papaya)) was “inactive” throughout. In addition, the result in test [6] was inactive.

With `CCCCCCCCCCCCCC(=O)O[C@@H]1[C@@H](C)[C@@]2(O)[C@@H](C=C(CO)C[C@@]3(O)C(=O)C(C)=C[C@@H]23)C2C(C)(C)[C@@]21OC(C)=O` (stereo partly drawn), the Potency result (in test [4]; in test [5]; with Papain (Carica papaya)) was “inactive” throughout. Besides, the outcome in test [6] was inactive.

For the compound `NC(C(=O)O)c1cc(=O)[nH]o1` (stereo not drawn), the Potency entry (in test [4]; in test [5]; in the test with Papain (Carica papaya)) was “inactive” throughout. The outcome in test [6] was inactive.

In the case of `OC1CCCCC1N1CCC(c2ccccc2)CC1` (stereo not drawn), the Potency entry (in test [4]; in test [5]; in the test with Papain (Carica papaya)) was “inactive” throughout. In test [6], the result was inactive.

In the case of `C[C@H](N)Cc1cccc(C(F)(F)F)c1`, the Potency result (in test [4]; in test [5]; with Papain (Carica papaya)) was “inactive” each time. For the same compound, the outcome in test [6] was inactive.

For the compound `O=C1CC[C@@]2(O)C3Cc4ccc(O)c5c4C2(CCN3CC2CC2)[C@H]1O5` (stereo partly drawn), the Potency entry (in test [4]; in test [5]; with Papain (Carica papaya)) was “inactive” each time. Besides, the result in test [6] was inactive.

On to `COc1ccc2[nH]cc(CCN)c2c1`, for which the Potency result (in test [4]; in test [5]; with Papain (Carica papaya)) was “inactive” in each case. In test [6], the outcome was inactive.

As for `Cc1[nH]c2ccc(O)cc2c1CCN`, the Potency entry (in test [4]; in test [5]; with Papain (Carica papaya)) was “inactive” in each case. Also, the outcome in test [6] was inactive.
